Experimental data as given in PubChem BioAssay.
The source made the active and inactive calls.

Experiments:
Albumin (Bos taurus) = Albumin (Bos taurus) (UniProt P02769); experiment: compounds binding labelled BSA control protein – biochemical, small-molecule microarray, Alexa647 label, 635/667 nm fluorescence, artefact control for SMM control protein annotation, profiling panel (AID 1118); conditions: BSA-A647 binding, fluorescence 635 nm, higher = more signal;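 further: score merges 667 nm emission intensity and signal-to-noise per printed compound spot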
[1] = probe aXIP binding to arrayed compounds – biochemical, NeuroSMM set, 635/667 nm fluorescence, primary screen (AID 1119); conditions: small-molecule microarray, higher = more signal, called active from +8 up or from −8 down;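 further: probe is the protein aXip251-270 applied at 1 µg/mL to compound-printed slides; binding of probe to printed compounds measured as 667 nm fluorescence plus signal to noise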
[2] = probe aNOTCH3 binding on compound microarray – biochemical, small-molecule microarray, 635/667 nm fluorescence, primary screen (AID 1120); conditions: higher = more signal;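 further: probe is a biotin-tagged antibody raised against NOTCH3 rather than NOTCH3 protein; score merges spot fluorescence near 667 nm with spot signal to noise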
[3] = probe aNOTCH2 binding on compound microarray – biochemical, small-molecule microarray, 635/667 nm fluorescence, primary screen (AID 1121); conditions: higher = more signal;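 further: score merges feature fluorescence read at 667 nm with its signal to noise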
[4] = target: Carbonic anhydrase 2 (Homo sapiens) (UniProt P00918); experiment: compounds binding carbonic anhydrase 2 – biochemical, small-molecule microarray, Alexa647-labelled CAII, profiling panel (AID 1122); conditions: CAII-A647 binding fluorescence, higher = more signal
[5] = COS7 lysate on small-molecule microarray, probe aHis, 635 nm (AID 1123); conditions: COS7 cell lysate, fluorescence, higher = more signal;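 further: z-score combines 667nm fluorescence intensity with signal-to-noise per printed compound spot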
[6] = probe aLAP1 signal on lysate-treated microarray – cell lysate, small-molecule microarray, COS7 lysate, primary screen (AID 1124); conditions: probe aLAP1, fluorescence, higher = more signal;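 further: lysate comes from COS7 cells expressing LAP1 and is applied at 0.3 µg/mL; score merges spot fluorescence near 667 nm with signal-to-noise over triplicate slides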
Sam68 (KHDRBS1) = experiment: compounds binding KHDRBS1 protein – biochemical, small-molecule microarray, 635 nm fluorescence, primary screen (AID 1125); conditions: higher = more signal;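 further: score merges 667 nm channel intensity with signal to noise over triplicate slides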
[7] = system: Chordin-like protein 2 (CHRDL2); experiment: compounds binding chordin-like 2 – biochemical, small-molecule microarray, 635 nm fluorescence, primary screen (AID 1126); conditions: fluorescence 635 nm, higher = more signal;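 further: printed compound slides probed with Chrdl2 protein at 4 µg/mL for 1 h at 4 C; score merges 667 nm emission intensity with signal to noise over three replicate slides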
[8] = target: Concanavalin-A (Canavalia ensiformis) (UniProt P02866); experiment: compounds binding concanavalin A lectin – biochemical, small-molecule microarray, Alexa647 label, 635 nm, artefact control for SMM control protein annotation, primary screen (AID 1127); conditions: ConA-A647 binding fluorescence, higher = more signal;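 further: z combines 667 nm emission intensity with signal-to-noise across three replicate slides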
Chain of Concanavalin-A (Canavalia ensiformis) (P02866 whole entry, looked up): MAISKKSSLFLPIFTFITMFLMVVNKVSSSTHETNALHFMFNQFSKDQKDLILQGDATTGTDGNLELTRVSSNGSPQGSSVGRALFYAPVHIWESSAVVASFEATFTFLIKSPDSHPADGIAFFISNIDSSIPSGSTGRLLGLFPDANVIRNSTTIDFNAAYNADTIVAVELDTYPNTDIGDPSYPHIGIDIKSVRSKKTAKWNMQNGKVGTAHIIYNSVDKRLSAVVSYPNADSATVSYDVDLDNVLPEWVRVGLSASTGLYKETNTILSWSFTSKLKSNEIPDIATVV

Chain of Albumin (Bos taurus) (P02769 whole entry, looked up): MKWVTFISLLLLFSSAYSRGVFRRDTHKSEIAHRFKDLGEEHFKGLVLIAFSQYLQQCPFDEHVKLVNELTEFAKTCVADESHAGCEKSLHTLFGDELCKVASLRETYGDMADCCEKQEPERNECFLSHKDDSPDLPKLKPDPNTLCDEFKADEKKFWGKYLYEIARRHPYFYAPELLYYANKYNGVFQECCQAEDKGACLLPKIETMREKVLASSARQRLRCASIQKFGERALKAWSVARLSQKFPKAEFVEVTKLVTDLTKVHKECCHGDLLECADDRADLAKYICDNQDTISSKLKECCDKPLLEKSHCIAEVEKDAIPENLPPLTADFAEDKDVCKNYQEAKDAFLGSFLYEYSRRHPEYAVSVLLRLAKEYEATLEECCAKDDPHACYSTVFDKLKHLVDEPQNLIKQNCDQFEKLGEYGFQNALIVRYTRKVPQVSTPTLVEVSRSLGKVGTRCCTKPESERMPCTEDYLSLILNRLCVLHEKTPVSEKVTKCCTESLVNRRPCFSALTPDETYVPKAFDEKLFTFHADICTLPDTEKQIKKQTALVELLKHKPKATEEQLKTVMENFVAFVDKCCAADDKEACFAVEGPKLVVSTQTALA

Row | Compound | composite z-score (Albumin (Bos taurus)) | composite Z-score [1] | composite z-score [2] | composite z-score [3] | composite z-score [4] | composite z-score [5] | composite z-score [6] | composite z-score (Sam68 (KHDRBS1)) | composite z-score [7] | composite z-score [8]
1 | CCC#CCN(Cc1ccccc1Br)[C@H](/C=C/c1ccccc1)[C@@H](O)Cc1ccccc1 | -0.904 | 0.12 (inactive) | -0.132 | -0.145 | -0.225 | 0.301 | 0.162 | -1.13 | -1.16 | -0.779
2 | O=C1OCC=C[C@H]2OC34C=CCN(Cc5ccccc5)C(=O)[C@H]3N(CCCCCO)C(=O)[C@@H]4[C@@H]12 (stereo not given in full) | -0.711 | 1.78 (inactive) | -0.231 | -0.207 | 0.605 | 0.096 | -0.493 | -0.673 | -0.99 | -1.11
3 | CCCC/C=C/[C@H]([C@@H](O)Cc1ccccc1)N(CC#Cc1ccccc1)Cc1ccccc1Br | -0.861 | 0.911 (inactive) | -0.346 | -0.171 | -0.382 | 0.0748 | 0.006 | -0.61 | -1.64 | -0.89
4 | Cc1ccc(N2C(=O)c3ccccc3[C@](C)(C(=O)O)[C@@H]2c2ccc(CO)cc2)nc1 | -1.29 | -0.313 (inactive) | -0.414 | -0.228 | 0.289 | -0.471 | 0.067 | -1.17 | -1.77 | -1.14
5 | C=CCC(OC(C)=O)[C@@H]1[C@@H](N(Cc2ccc(-c3ccccc3)cc2)C(=O)c2ccc(C)cc2)c2cc(OCCCO)ccc2N1C(=O)c1ccc(-c2ccccc2)cc1 (stereo not given in full) | 0.101 | 0.451 (inactive) | -0.0933 | -0.0664 | -0.102 | 0.23 | 0.232 | -0.0015 | -0.0151 | -0.925
6 | CO[C@@H]1COC(=O)[C@@H]2CCCN2C(=O)CC=C[C@@H](C)[C@H](OC)COC(=O)[C@@H]2CCCN2C(=O)CC=C[C@H]1C | -1.36 | -0.286 (inactive) | -0.0699 | -0.141 | -0.439 | -0.422 | 0.169 | -0.149 | 1.36 | -0.512
7 | CO[C@H]1COC(=O)[C@H](CCSC)NC(=O)CC=C[C@@H](C)COC(=O)[C@@H](OCc2ccccc2)C=C[C@@H]1C | -1.35 | -0.273 (inactive) | -0.0914 | -0.102 | -0.498 | -0.345 | -0.0638 | 0.51 | 1.51 | -0.623
8 | CO[C@H]1COC(=O)CC=C[C@@H](C)COC(=O)[C@@H](C)NC(=O)CC=C[C@@H]1C | -1.07 | 2.3 (inactive) | -0.0345 | -0.153 | -0.681 | -0.736 | -0.495 | 0.787 | 1.59 | -0.704
9 | C=CCC(OC(C)=O)[C@@H]1[C@@H](N(Cc2cc3ccccc3o2)C(=O)c2ccc(C)cc2)c2cc(OCCCO)ccc2N1C(=O)c1ccc2ccccc2n1 (stereo not given in full) | 0.659 | 0.0726 (inactive) | -0.0984 | -0.0037 | -0.135 | 0.043 | -0.348 | 0.0268 | 0.194 | -0.304
10 | COC(=O)Cn1c(C(=O)N2CCCC2)cc2c1C[C@H]1CN(C(=O)c3ccccc3)[C@@](Cc3ccccc3)(C(=O)OC)[C@@H]21 | 1.06 | 0.0529 (inactive) | -0.0647 | 0.0292 | 0.752 | 1.99 | -0.263 | 0.185 | -1.13 | 0.831
11 | C=C(C)[C@@H]1CC=C(C(O)C2C=CC3C(=O)NC(=O)C3N2Nc2ccccn2)CC1 (stereo not given in full) | -0.27 | 0.804 (inactive) | 0.441 | 0.0179 | 0.809 | 1.37 | 0.759 | 1.31 | 1.61 | 1.14
12 | CN1C(=O)C2C=CC(C(O)c3ccc(N(C)C)cc3)N(Nc3ccc([N+](=O)[O-])cc3[N+](=O)[O-])C2C1=O (stereo not given) | 0.944 | -0.399 (inactive) | 0.586 | 0.0683 | 0.729 | 2.72 | 1.4 | 1.21 | 0.556 | 0.884
13 | C=C[C@H](OC)[C@@H](OC(=O)Nc1ccc(SC)cc1)c1ccc(O)c(F)c1 | 0.661 | 1.13 (inactive) | 0.0864 | -0.182 | 0.699 | 2.82 | 0.694 | 1.24 | -0.267 | 0.187
14 | C[C@@H]1CC[C@H]2C(=O)N3CCC[C@H]3C(=O)N2[C@H]1c1ccc(Br)cc1 | -0.295 | 0.734 (inactive) | -0.261 | -0.174 | -0.213 | 0.233 | 0.123 | -0.0235 | 0.536 | -0.377
15 | CO[C@@H]1COC(=O)CC=C[C@@H](C)[C@H](OC)COC(=O)CC=C[C@H]1C | -0.978 | 0.413 (inactive) | -0.103 | -0.169 | -0.374 | -0.168 | -0.412 | -0.345 | 1.48 | -0.362
16 | Cc1ccc(S[C@]2(C(=O)NCCCN(C)C)CC(=O)N(C3CCCCC3)[C@@H]2c2ccc(CO)cc2I)cc1 | -1.58 | -0.102 (inactive) | 0.0836 | -0.107 | 0.442 | 1.51 | 0.379 | -0.171 | -0.801 | -1.49

Row | Compound | composite z-score (Albumin (Bos taurus)) | composite Z-score [1] | composite z-score [2] | composite z-score [3] | composite z-score [4] | composite z-score [5] | composite z-score [6] | composite z-score (Sam68 (KHDRBS1)) | composite z-score [7] | composite z-score [8]
17 | CO[C@H]1O[C@H](CO)[C@@H](OC(=O)Nc2ccc(Oc3ccccc3)cc2)[C@H](OC(=O)Nc2ccccc2-c2ccccc2)[C@H]1OC(=O)Nc1ccccc1-c1ccccc1 | 0.892 | -0.0478 (inactive) | 0.289 | -0.0519 | 0.442 | 2.68 | 1.26 | 1.31 | 0.203 | 1.18
18 | Cc1ccc(N2C(=O)c3ccccc3[C@@H](C(=O)NCC(F)(F)F)[C@@H]2c2ccc(CO)cc2)nc1 | -0.0791 | 0.352 (inactive) | -0.185 | -0.0674 | 0.844 | -0.786 | -0.415 | -1.85 | -2.4 | -1.9
19 | CCN1C(C)=C(C(=O)OC)[C@@H](c2ccccc2)N2C(=O)[C@](O)(C(=O)OC)[C@@H](c3ccccc3)C(C(=O)c3ccccc3)=C12 | 0.325 | 0.111 (inactive) | 0.541 | -0.112 | 0.401 | 0.915 | 0.629 | 0.723 | 0.309 | 0.352
20 | COc1cccc([C@H]2N[C@H](C(=O)O)CC[C@@H]2C)c1 | -0.207 | -0.269 (inactive) | -0.15 | -0.129 | 0.0689 | -0.146 | -0.283 | 0.0672 | 0.135 | 0.334
21 | C=CCNC(=O)[C@@H]1[C@H]2C(=O)O[C@H](c3ccccc3)[C@H](c3ccccc3)N2[C@H](c2ccc(OCCO)cc2)[C@@]12C(=O)N(C(=O)OCCOC)c1ccc(C#CC3(O)CCCCCC3)cc12 | 0.801 | 1.7 (inactive) | 0.353 | -0.0502 | 0.572 | 1.5 | 0.568 | 1.3 | -0.0335 | 1.07
22 | COCCOC(=O)N1C(=O)[C@@]2(c3ccccc31)[C@H](C(=O)N1CCc3cc(OC)c(OC)cc3C1)[C@H]1C(=O)O[C@H](c3ccccc3)[C@H](c3ccccc3)N1[C@@H]2c1ccccc1OCCO | 0.484 | 0.497 (inactive) | 0.0556 | -0.0607 | 0.441 | 1.24 | 0.0221 | 1.3 | 0.107 | 1.17
23 | O=C1C2C=CC(C(O)Cc3ccccc3)N(Nc3ccc([N+](=O)[O-])cc3)C2C(=O)N1c1ccccc1 (stereo not given) | 0.944 | -0.205 (inactive) | 0.357 | 0.401 | 0.759 | 1.02 | 0.517 | 0.719 | 0.709 | 0.185
24 | COc1ccc(C(O)C2C=CC3C(=O)N(C)C(=O)C3N2N2CCCCC2)cc1OCc1ccccc1 (stereo not given) | 0.728 | 0.248 (inactive) | 0.13 | -0.0546 | 0.38 | 1.71 | 0.445 | 1.29 | -0.651 | 1.12
25 | C[C@H]1COC(=O)[C@@H]2CCCN2C(=O)[C@@H](C)COC(=O)[C@@H]2CCCN2C1=O | -0.503 | -0.221 (inactive) | -0.241 | -0.108 | -0.525 | -0.99 | -0.111 | -1.02 | 0.296 | -0.0254
26 | COC(=O)C(CC#Cc1ccc2c(c1)[C@]1(C(=O)N2)[C@H](C(=O)N2CCCCCCC2)[C@H]2C(=O)O[C@H](c3ccccc3)[C@H](c3ccccc3)N2[C@@H]1c1ccc(O)cc1)C(=O)OC | -0.264 | 0.448 (inactive) | -0.379 | -0.0829 | -0.59 | -0.437 | 0.39 | -0.92 | -1.32 | 0.266
27 | C=C(COC)/C(=C/C[C@@H](OC(C)=O)c1cccc(OCCO)c1)c1cc(C(=O)OC)ccc1OC | -0.458 | -0.574 (inactive) | -0.0729 | -0.125 | 0.402 | -0.194 | -0.315 | 0.539 | -0.458 | -0.937
28 | CO[C@]12C=C(Br)[C@@H](C[C@@H]1c1ccccc1)[C@@]1(CO1)C2=O | 0.139 | -0.0467 (inactive) | 0.0773 | -0.11 | 0.143 | -0.245 | -0.0571 | 0.0999 | 0.77 | 0.0193
29 | CN(C)C(=O)[C@@]1(Cc2ccccc2N=[N+]=[N-])N=C(c2ccc(OCCCO)cc2)O[C@H]1c1ccccc1CN=[N+]=[N-] | 0.972 | 0.478 (inactive) | 0.293 | 0.215 | 0.622 | 3.13 | 1.12 | 1.29 | -0.393 | 1.2
30 | C=C(CCCC)/C(=C/C[C@H](OC(=O)c1ccncc1)c1cccc(OCCO)c1)c1cc(C(=O)OC)ccc1OC | -0.2 | -0.331 (inactive) | 0.074 | -0.131 | 0.0309 | 1.09 | -0.132 | 0.711 | 0.363 | 0.724
31 | CCCNC(=O)[C@@]1(Sc2ccc(C)cc2)CC(=O)N(Cc2ccccc2Cl)[C@@H]1c1ccc(CO)cc1 | 0.694 | 0.165 (inactive) | 0.308 | -0.0906 | 0.572 | 1.67 | 1.2 | 1.31 | 0.725 | 1.12
